From PubChem
A selection: hits, their analogues and other compounds. The true share with any hit is near 8.3%.
BCR signal inh – inhibitors of chronic active B-cell receptor signaling; ABC-DLBCL IkBa-CBG/CBR reporter, luminescence ratio, 4 h; Potency, µM (doses to about 46.1 µM), hits mostly inhibitors; 340,000 tested, 0.05% active; active = well fitted inhibition curve with a large enough effect in the signal ratio, with a control signal flat, not every such curve was filed as active; inconclusive = small, poorly fitted or top-dose-only effect, or effect the other way, or a change in a side signal; the % refers to the signal ratio
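TMD8 human ABC-DLBCL cells with doxycycline-inducible IκBα–green luciferase fusion and unfused red luciferase, in 0.5% FBS medium; compounds up to 46 uM, 4 h at 37C. Green/red luminescence ratio, filter-overlap corrected, fitted to concentration-response curves.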
SW480 rereplic – induces DNA re-replication in SW480 colon adenocarcinoma cells. SW480 DNA re-replication, Hoechst DNA content imaging, 48 h. Potency, µM (series often up to 46.1 µM), most hits filed as activators. 340,000 tested, 1.8% active; also: nearly all actives have a fitted effect of over 55% in size
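Cells (250 per well) received 23 nL compound or DMSO by pin tool and were kept 48 hr at 37 C, 5% CO2. Nuclei were then stained with Hoechst for 40 min and scanned for DNA content.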
VP16 counter – inhibits Gal4-VP16 luciferase reporter, ROR gamma counter-screen; Drosophila S2 Gal4-VP16 UAS-luciferase, luminescence, 20 h; Potency, µM (doses to about 53.6 µM), most hits filed as inhibitors; 310,000 tested, 3.5% active; AID 2546;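 also: Gal4-VP16 expression switched on by copper sulfate through the metallothionein promoter; nearly all actives have a fitted effect of over 50% in size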
Giardia killer – kills Giardia lamblia | 340,000 tested, 0.15% active | AID 540267 | Giardia lamblia trophozoite viability | activity change, % at 7.66 µM, hits read low; in the data active = activity change below about -80%; inconclusive = between about -30% and that limit;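 also: parasites exposed to compound for two days anaerobically before the ATP read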
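Viability, read as ATP luminescence: trophozoites at 100 cells/well, compound added, 48 hrs anaerobic at 37 deg C, then 15-30 min room-temperature development before reading.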
RORg inh – inhibitors of mouse ROR gamma transcriptional activity. P51450. Drosophila S2 Gal4-RORgamma UAS-luciferase reporter, 20 h. Potency, µM (titrated, usually from 53.6 µM), actives largely listed as inhibitors. 310,000 tested, 5.4% active; also: nearly all actives have a fitted effect of over 60% in size
Target sequence (P51450 whole entry, looked up, the tested form may be a part): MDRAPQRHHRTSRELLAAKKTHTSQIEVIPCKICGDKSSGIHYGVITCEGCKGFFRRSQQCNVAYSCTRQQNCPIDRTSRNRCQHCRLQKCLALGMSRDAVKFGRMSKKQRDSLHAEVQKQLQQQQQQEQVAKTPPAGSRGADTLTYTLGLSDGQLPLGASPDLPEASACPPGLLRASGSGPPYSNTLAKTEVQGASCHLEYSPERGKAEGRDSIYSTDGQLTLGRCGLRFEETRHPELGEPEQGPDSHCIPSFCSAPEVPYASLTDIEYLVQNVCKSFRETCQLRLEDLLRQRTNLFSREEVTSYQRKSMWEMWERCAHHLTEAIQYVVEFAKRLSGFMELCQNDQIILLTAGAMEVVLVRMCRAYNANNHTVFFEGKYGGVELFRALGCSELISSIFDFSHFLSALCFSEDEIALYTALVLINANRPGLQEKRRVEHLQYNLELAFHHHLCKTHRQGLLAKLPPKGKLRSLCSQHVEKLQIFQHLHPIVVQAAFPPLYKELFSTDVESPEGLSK
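Luminescence from a UAS-regulated Photinus luciferase reporter in stably transfected Drosophila Schneider cells is measured; decreased signal marks ROR gamma inhibition. Fusion expression is induced by 700 uM copper sulfate for 20 hr.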
MCF10A rereplic – induces DNA re-replication in MCF 10a normal breast cells | MCF 10A DNA re-replication, Hoechst nuclear intensity, 48 h | Potency, µM (highest dose often 46.1 µM), hits mostly activators | 350,000 tested, 2.9% active | AID 624296; also: nearly all actives have a fitted effect of over 50% in size
Numbers stand for hits; [ ] = another dose, or the depositor's remark. Unless noted, calls follow the shape of the dose curve; as a rule, active = well fitted curve in the direction sought with a large enough effect; inconclusive = small, poorly fitted or top-dose-only effect, or another doubt; inactive = no such curve, though single readings can be large; an effect the other way counts as inactive or inconclusive.

Results for O=C(NC(=S)Nc1cccc2ncccc12)c1ccccc1 ?
BCR signal inh: inconclusive; SW480 rereplic: inactive; VP16 counter: inconclusive; Giardia killer: inactive; RORg inh: 7.9µM; MCF10A rereplic: inactive

How did c1ccc(Oc2cccc(NC3=NCCC3)c2)cc1 do in these assays?
BCR signal inh: inactive; SW480 rereplic: inactive; VP16 counter: inactive; Giardia killer: inactive; RORg inh: inactive[10 µM]; MCF10A rereplic: inactive

How did COc1ccc(NC(=S)NCCCN2CCCC2=O)c(OC)c1 do in these assays?
BCR signal inh: inactive; SW480 rereplic: inconclusive; VP16 counter: inactive[10 µM]; Giardia killer: inactive; RORg inh: inactive; MCF10A rereplic: inactive

Results for CCCSc1nc2c(cnn2-c2ccccc2)c(=O)[nH]1 ?
BCR signal inh: inactive; SW480 rereplic: inactive; VP16 counter: inactive; Giardia killer: inactive; RORg inh: inactive; MCF10A rereplic: inactive

What do the screens show for `CCc1ccc2oc(-c3cccc(N)c3)nc2c1`?
BCR signal inh: inconclusive; SW480 rereplic: inactive; VP16 counter: 14.1µM; Giardia killer: inactive; RORg inh: 10µM; MCF10A rereplic: inconclusive

Results for Oc1c(Cl)cc(Cl)cc1CNc1ccc(Br)cn1 ?
BCR signal inh: inconclusive; SW480 rereplic: inactive; VP16 counter: inactive; Giardia killer: inactive; RORg inh: inconclusive; MCF10A rereplic: 11µM

How did Cc1ccc(NC(=O)COc2ccccc2C(=O)NCCN(C)C)cc1 do in these assays?
BCR signal inh: inactive; VP16 counter: inactive; RORg inh: inactive

What do the screens show for `CCOC(=O)N/N=C\c1ccc(C)s1`?
BCR signal inh: inconclusive; SW480 rereplic: inactive; VP16 counter: inconclusive; Giardia killer: inactive; RORg inh: inactive; MCF10A rereplic: inactive

How did Cc1ccc(C(=O)c2cc([N+](=O)[O-])ccc2N2CCN(C)CC2)cc1 do in these assays?
BCR signal inh: inactive; SW480 rereplic: 10µM; VP16 counter: inactive; Giardia killer: inactive; RORg inh: inactive; MCF10A rereplic: 16µM

What do the screens show for `Cc1ccc(S(=O)(=O)N(C)C)cc1NC(=O)COC(=O)CSc1ccccc1`?
BCR signal inh: inactive; SW480 rereplic: inactive; Giardia killer: inactive; MCF10A rereplic: inactive

What do the screens show for `S=c1[nH]nc(-c2ccc(Cl)cc2)n1/N=C/c1ccco1`?
BCR signal inh: inactive; SW480 rereplic: inactive; VP16 counter: inconclusive; Giardia killer: inactive; RORg inh: 3.2µM; MCF10A rereplic: inactive

What do the screens show for `COc1ccc(S(=O)(=O)NCc2ccccn2)cc1NC(=O)c1ccccc1C`?
BCR signal inh: inconclusive; SW480 rereplic: 7.3µM; Giardia killer: inactive; MCF10A rereplic: 3.7µM

How did COc1ccccc1-c1nnc(SC/C(O)=C(\C#N)c2nc3ccccc3[nH]2)n1C1CCCCC1 do in these assays?
BCR signal inh: inconclusive; SW480 rereplic: inactive; VP16 counter: 11µM; Giardia killer: inactive; RORg inh: 7.1µM; MCF10A rereplic: inconclusive

Results for CC(Sc1nc2cc([N+](=O)[O-])ccc2n1-c1cccc(C(F)(F)F)c1)C(=O)NC(N)=O (centres undefined) ?
BCR signal inh: inactive; SW480 rereplic: inactive; VP16 counter: 20µM; Giardia killer: inactive; RORg inh: 13µM; MCF10A rereplic: inactive

How did O=C1NC(=Nc2ccccc2)S/C1=C\c1cccs1 do in these assays?
BCR signal inh: inconclusive; SW480 rereplic: inactive; VP16 counter: inactive; Giardia killer: inactive; RORg inh: inactive; MCF10A rereplic: inactive

How did CC(=O)N1CCC(C(=O)Nc2cc(C)cc(C)c2)CC1 do in these assays?
BCR signal inh: inactive; SW480 rereplic: inactive[9.22 µM]; VP16 counter: inactive; Giardia killer: inactive; RORg inh: inactive; MCF10A rereplic: inactive

How did CC(C)c1ccc2oc(-c3cc(N)ccc3O)nc2c1 do in these assays?
BCR signal inh: inconclusive; SW480 rereplic: inactive; VP16 counter: 22µM; Giardia killer: inactive; RORg inh: 10µM; MCF10A rereplic: inactive

Results for O=C1CN(c2nc(-c3ccccc3)c3cc(Cl)ccc3n2)c2ccccc2N1 ?
BCR signal inh: inactive; SW480 rereplic: inconclusive; VP16 counter: inactive; Giardia killer: inactive; RORg inh: inactive; MCF10A rereplic: inactive

Results for CCc1nnc(NC(=O)CSc2ncc(-c3ccccc3)n2C)s1 ?
BCR signal inh: inconclusive; SW480 rereplic: inactive; VP16 counter: inconclusive; Giardia killer: inconclusive; RORg inh: 11.2µM; MCF10A rereplic: inactive

How did O=C(NC(=S)Nc1ccc(CN2CCOCC2)cc1)c1cc2ccccc2o1 do in these assays?
BCR signal inh: inactive; SW480 rereplic: inactive; VP16 counter: inactive; Giardia killer: inactive; RORg inh: inactive; MCF10A rereplic: inactive

Results for O=C(c1ccco1)N1CCCN(C(=O)c2ccco2)CC1 ?
BCR signal inh: inactive; SW480 rereplic: inactive; VP16 counter: inactive; Giardia killer: inactive; RORg inh: inactive; MCF10A rereplic: inactive

Results for O=C(CN1C(=O)NC(c2ccccc2)(c2ccccc2)C1=O)NC1CCCC1 ?
BCR signal inh: inactive; SW480 rereplic: inactive; Giardia killer: inactive; MCF10A rereplic: inactive

What do the screens show for `Cc1cc(-c2nc(C)c(C(=O)NN)s2)no1`?
BCR signal inh: inconclusive; SW480 rereplic: inconclusive; VP16 counter: inconclusive; Giardia killer: inactive; RORg inh: inactive; MCF10A rereplic: 18.4µM

How did CCOc1ccc2ncc(S(=O)(=O)c3ccccc3)c(N3CCN(c4ccccc4)CC3)c2c1 do in these assays?
SW480 rereplic: inactive; Giardia killer: inactive; MCF10A rereplic: inactive

Results for COc1ccc(C(=O)NC(=S)N2CCCCC2)cc1[N+](=O)[O-] ?
BCR signal inh: inactive; SW480 rereplic: inactive; VP16 counter: 1.26µM; Giardia killer: inactive; RORg inh: 0.891µM; MCF10A rereplic: inactive

What do the screens show for `COc1ccc(/C=C/c2cc(O)cc(OC3OC(CO)C(O)C(O)C3O)c2)cc1` (centres undefined)?
SW480 rereplic: 0.18µM; Giardia killer: inactive; MCF10A rereplic: inactive

Results for CCOc1ccc(-c2n[nH]c(C)c2Oc2ccc(OC)cc2)c(O)c1 ?
BCR signal inh: inactive; SW480 rereplic: inactive[9.22 µM]; VP16 counter: 5µM; Giardia killer: inactive; RORg inh: 2.2µM; MCF10A rereplic: inconclusive

Results for COc1ccc2nc(NC(=O)C(NS(=O)(=O)c3cccc4nsnc34)C(C)C)sc2c1 (centres undefined) ?
BCR signal inh: inactive; SW480 rereplic: inactive; VP16 counter: 11µM; Giardia killer: inactive; RORg inh: inconclusive; MCF10A rereplic: inactive

How did CCOc1cc(OCC)c(C(=O)CCC(=O)O)cc1OCC do in these assays?
SW480 rereplic: inactive; VP16 counter: inactive; RORg inh: inactive; MCF10A rereplic: inactive

How did COc1ccc(-c2cn(Cc3ccc(C(N)=O)cc3)c(-c3ccncc3)n2)cc1 do in these assays?
BCR signal inh: inconclusive; SW480 rereplic: inactive; Giardia killer: inactive; MCF10A rereplic: inconclusive
